Source: PubChem BioAssay (NCI)
The panel holds about 79,000 compounds, 15% with a hit somewhere; the sample as a whole holds those more often. Values without a mark were called inactive. Activity calls are given as the source filed them. No stated cut-off is given here; in the data, active means growth inhibition above about 70%; inactive means the rest.

Legend:
[1] = NCI Yeast Anticancer Drug Screen. Data for the rad50 strain (AID 155);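 further: 0% = growth of vehicle-only cultures of the same strain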; conditions: S. cerevisiae rad50 strain growth inhibition, hits give high values
Outline: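 Inhibition values express reduced yeast growth in compound-treated cultures relative to vehicle-treated controls.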

[2] = NCI Yeast Anticancer Drug Screen. Data for the mec2-1 strain (AID 157); conditions: S. cerevisiae mec2-1 strain, hits give high values
Outline: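 Growth inhibition is read against vehicle-treated controls after compound exposure of the mec2-1 yeast strain, which is defective in DNA damage repair or cell cycle control.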

[3] = NCI Yeast Anticancer Drug Screen. Data for the sgs1 mgt1 strain (AID 161);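 further: 0% = growth of cultures given vehicle only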; conditions: S. cerevisiae sgs1 mgt1 strain, hits give high values
Outline: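 Compounds are added to genetically altered yeast, and growth is compared with cultures given vehicle alone to give percent inhibition.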

[4] = NCI Yeast Anticancer Drug Screen. Data for the cln2 rad14 strain (AID 165);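 further: 0% = growth equal to vehicle treated cultures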; conditions: S. cerevisiae cln2 rad14 strain, hits give high values
Outline: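 Growth inhibition, relative to vehicle-treated controls, is the read-out. The test organism is a yeast strain with defined genetic alterations, cln2 rad14.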

[5] = NCI Yeast Anticancer Drug Screen. Data for the bub3 strain (AID 167); conditions: S. cerevisiae bub3 mutant strain, hits give high values
Outline: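 Steps: expose the mutant yeast strain to compound; grow alongside vehicle-treated cultures; measure growth; express inhibition against the vehicle cultures.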

[6] = NCI Yeast Anticancer Drug Screen. Data for the mlh1 rad18 strain (AID 175); conditions: S. cerevisiae mlh1 rad18 strain growth inhibition, hits give high values
Outline: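 Cells of a genetically altered yeast strain, deficient in DNA damage repair, were treated with compound. Their growth was then compared with that of vehicle-treated cultures to give inhibition.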

[7] = at 5.0 µM (retest, dose inferred, filed as 0.5)
[8] = at 50.0 µM (retest, dose inferred, filed as 5.0)

SMILES	growth inhibition [1, 7] [%]	growth inhibition [1, 8]	growth inhibition ([1]; at 50.0 µM)	growth inhibition [2, 7] [%]	growth inhibition [2, 8]	growth inhibition ([2]; at 50.0 µM)	growth inhibition [3, 7] [%]	growth inhibition [3, 8]	growth inhibition ([3]; at 50.0 µM)	growth inhibition [4, 7] [%]	growth inhibition [4, 8]	growth inhibition ([4]; at 50.0 µM)	growth inhibition [5, 7] [%]	growth inhibition [5, 8]	growth inhibition ([5]; at 50.0 µM)	growth inhibition [6, 7] [%]	growth inhibition [6, 8]	growth inhibition ([6]; at 50.0 µM)
CC(Nc1cc(Cl)cc(Cl)c1)c1ccncc1 (stereo not given)	1	98% (active)	37.2%	-26	98% (active)	56.4%	-31	91% (active)	43%	22	98% (active)	22%	-59	99% (active)	43.5%	-10	98% (active)	42.5%
CCCCNC(=O)OCCN=C1c2ccccc2C(Br)C(Br)c2ccccc21 (stereo not given)	5	37%	98.4% (active)	2	23%	98.5% (active)	-5	21%	97.3% (active)	7	20%	97.8% (active)	9	28%	97.8% (active)	–	–	–
CC1CCCN(CC(O)CN2CCCc3ccccc32)C1 (stereo not given)	0	32%	97.9% (active)	8	17%	94.5% (active)	2	25%	97.6% (active)	26	33%	94.4% (active)	-7	29%	96% (active)	–	–	–
OCc1ccc2c(c1)CC1(C2)Cc2cc3c(cc2C1O)CCC3 (stereo not given)	20	41%	48.6%	18	36%	42.4%	3	22%	51.8%	5	51%	47.4%	21	59%	33.2%	20	57%	71% (active)
Cc1nn(C(=O)c2ccccc2O)c2c1C(c1ccco1)SC(N)=N2 (stereo not given)	-6	65%	67.5%	11	59%	38.8%	8	64%	57%	10	52%	43.6%	7	86% (active)	69%	–	–	–
O=C(CBr)C1(Br)CCN(Cc2ccccc2)CC1	19	99% (active)	99.3% (active)	17	99% (active)	99.8% (active)	22	99% (active)	99.6% (active)	8	99% (active)	97.6% (active)	6	99% (active)	99.5% (active)	–	–	–
COC(OC)(c1ccccc1)C(Br)Br	-21	50%	85.8% (active)	-18	86% (active)	93.2% (active)	-24	45%	89.3% (active)	-7	41%	90.4% (active)	-25	89% (active)	90% (active)	-12	59%	84.8% (active)
O=C(CCl)[O][Bi]([O]C(=O)CCl)([c]1ccccc1)([c]1ccccc1)[c]1ccccc1	10	51%	13%	11	58%	15.7%	32	83% (active)	-8.4%	26	59%	5.75%	31	85% (active)	10.2%	17	71% (active)	23.1%
[N-]=[N+]=NCC(O)c1ccc2c(c1)[nH]c1ccccc12 (stereo not given)	-11	30%	47.9%	-7	30%	29.6%	-5	41%	27.6%	-8	23%	81.8% (active)	-4	36%	64%	–	–	–
O=C1O/C(=C\c2ccccc2)c2ccccc21	3	66%	46.5%	-41	20%	37.1%	1	47%	47.6%	-4	-1%	1.8%	40	63%	54.5%	2	50%	68.3%
